Drawing on PubChem BioAssay (NCATS), this text covers Potency for 36 compounds.

Results filed as inconclusive are left out. Where a call stands in place of a potency, no number is given. Activity calls are given as the source filed them. Calls come from the whole dose curve; as a rule, active = well fitted inhibition curve with a large enough effect; inconclusive = small, poorly fitted or top-dose-only effect; inactive = no such curve, though single readings can be large or run the other way.
Potency is the fitted concentration of half-maximal effect.

In the test the test system is Zika virus NS2B-NS3 protease (linked construct). The experiment in a line: Primary screen NINDS Rhodamine qHTS for Zika virus inhibitors (AID 1347160). Note: nearly all actives have a fitted effect of over 55% in size. The settings on record: purified NS2B-NS3 protease, Rhodamine110 substrate fluorescence; series mostly up to 57.1 µM. The essentials:
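Rhodamine110-peptide cleavage (1.5 µM substrate) by 25 nM linked NS2B-NS3 enzyme at pH 8.0 (Tris, Tween 20), after 15 min RT preincubation with compounds; 15-min fluorescence change normalized to controls and Hill-fitted.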
For `CN[C@@H]1[C@@H](O)[C@@H](O[C@@H]2[C@@H](O)[C@H](O[C@H]3O[C@@H]([C@@H](C)NC)CC[C@H]3N)[C@@H](N)C[C@H]2N)OC[C@]1(C)O`, the Potency result is “inactive”. For `C[N+]1(C)[C@@H]2CC[C@H]1CC(OC(=O)C(O)c1ccccc1)C2` (stereo partly specified), the Potency result was “inactive”. As to `O=C(c1ccc(F)c(F)c1Nc1ccc(I)cc1F)N1CC(O)([C@@H]2CCCCN2)C1`, the Potency result is “inactive”. Take `CCNC(=O)[C@@H]1CCCN1C(=O)[C@H](CCCN=C(N)N)NC(=O)[C@H](CC(C)C)NC(=O)[C@@H](CC(C)C)NC(=O)[C@H](Cc1ccc(O)cc1)NC(=O)[C@H](CO)NC(=O)[C@H](Cc1c[nH]c2ccccc12)NC(=O)[C@H](Cc1cnc[nH]1)NC(=O)[C@@H]1CCC(=O)N1`: the Potency entry is “inactive”. Under `CC(CCC1(O)OC2CC3C4CC=C5CC(O[C@@H]6O[C@H](CO)[C@@H](O[C@@H]7O[C@H](CO)[C@@H](O)[C@H](O)[C@H]7O)[C@H](O)[C@H]6O[C@@H]6O[C@@H](C)[C@H](O)[C@@H](O)[C@H]6O)CCC5(C)C4CCC3(C)C2C1C)CO[C@@H]1O[C@H](CO)[C@@H](O)[C@H](O)[C@H]1O` (stereo partly specified) stands “inactive”. `CN([C@H]1c2cc(OCCCC(F)(F)F)ccc2OC(C)(C)[C@@H]1O)S(C)(=O)=O`: the Potency entry is “inactive”. Consider `CC1(CO)CCCC2(C)C1C(OC(=O)c1ccccc1)C=C1C(=O)OCC12O` (stereo unspecified), for which the Potency entry is “inactive”. `Cn1c(NC[C@@H](N)Cc2ccccc2)nc(-c2ccncc2)c(-c2ccc3ccccc3c2)c1=O`: the Potency result was “inactive”. As for `CCCCC(=O)N(Cc1ccc(-c2ccccc2-c2nn[nH]n2)cc1)C(C(=O)O)C(C)C` (stereo unspecified), the Potency result was “inactive”.

For the compound `Nc1nc(NCC2CCC(CNS(=O)(=O)c3cccc4ccccc34)CC2)nc2ccccc12` (stereo unspecified), the Potency entry was “inactive”. Under `COc1ccc(NS(=O)(=O)c2sc3ccc(Cl)cc3c2C)cc1N1CCNCC1` stands “inactive”. For `CCCCc1nc(Cl)c(CO)n1Cc1ccc(-c2ccccc2-c2nnn[nH]2)cc1` the value was “inactive”; for `CCC(=O)c1cc(-c2ccc(Cl)cc2)n(-c2ccc(S(N)(=O)=O)cc2)c1C`, “inactive”; for `Cc1cc(N=Nc2ccc(S(=O)(=O)Nc3ccccn3)cc2)c(N)cc1O`, “inactive”. Under `Cc1cc(C)c(NC(=O)N(Cc2ccc3c(c2)Cc2ccccc2-3)C2CCCCCC2)c(C)c1` stands “inactive”; under `Fc1ccccc1CNCc1ccc(-c2ccnc3[nH]ccc23)cc1`, “inactive”; under `CN(Cc1ccc(C(=O)O)cc1)c1ccc(OCc2c(-c3c(Cl)cccc3Cl)noc2C2CC2)nc1C(F)(F)F`, 2510 nM (active). For the compound `Cc1nc(C)c2c(n1)N(Cc1ccc(-c3ccccc3-c3nn[nH]n3)cc1)C(=O)CC2`, the Potency result was “inactive”. For `N#C[C@@H]1C[C@@H]2C[C@@H]2N1C(=O)[C@@H](N)C12CC3CC(CC(O)(C3)C1)C2`, the Potency result is “inactive”.

Turning to `CCCCOc1ccc(-c2cncc(C(=O)NCc3cccnc3N3CCOCC3)c2)cc1Cl`, the Potency result is “inactive”. On to `C=CC(=O)N1CCN(C(=O)c2cc(-c3cc(Cl)ccc3Cl)c(Cl)cc2OC)CC1`, for which the Potency result is “inactive”. `CC[C@H]1OC(=O)[C@H](C)[C@@H](O[C@H]2C[C@@](C)(OC)[C@@H](O)[C@H](C)O2)[C@H](C)[C@@H](O[C@@H]2O[C@H](C)C[C@H](N(C)C)[C@H]2O)[C@](C)(O)C[C@@H](C)/C(=N/OCOCCOC)[C@H](C)[C@@H](O)[C@]1(C)O`: the Potency result was “inactive”. Consider `C[C@@H](O[C@H]1OCCN(Cc2n[nH]nc2CN(C)C)[C@H]1c1ccc(F)cc1)c1cc(C(F)(F)F)cc(C(F)(F)F)c1`, for which the Potency result was “inactive”. For `Cc1cc(CN)cc(C)c1NC(=O)c1ccc(-c2cc(Cl)ccc2Cl)o1` the value was “inactive”; for `CCCCc1nc(C)c(CC(=S)N(C)C)c(=O)n1Cc1ccc(-c2ccccc2-c2nn[nH]n2)cc1`, “inactive”; for `CC(=O)N1CCN([C@H]2CCN(C(=O)N(C)[C@H](C)c3cc(C(F)(F)F)cc(C(F)(F)F)c3)[C@@H](c3ccc(F)cc3C)C2)CC1`, “inactive”. Under `CC1(C)SC2C(NC(=O)[C@H](C(=O)O)c3ccsc3)C(=O)N2C1C(=O)O` (stereo partly specified) stands “inactive”. For `Cc1cc(C)c(-c2csc(NC(=O)c3ccccc3)n2)c(C)c1` the value was “inactive”. As for `COc1c(N2CC3CCCNC3C2)c(F)cc2c(=O)c(C(=O)O)cn(C3CC3)c12` (stereo unspecified), the Potency entry was “inactive”.

On to `COc1cc(N2CCN(C(C)=O)CC2)ccc1Nc1ncc(Cl)c(Nc2ccc(N3CCN(C(C)=O)CC3)cc2OC)n1`, for which the Potency result is “inactive”. Consider `CN(CC(=O)N(Cc1ccc(C2CCCCC2)cc1)c1ccc(C(=O)O)cc1)S(=O)(=O)c1c(F)c(F)c(F)c(F)c1F`, for which the Potency was 2820 nM (active). On to `CO[C@@H]1[C@@H](O[C@H]2O[C@@H](C)[C@H](O[C@@H]3C[C@](C)(O)[C@H](O)[C@@H](C)O3)[C@@H](N(C)C)[C@@H]2O)[C@@H](CC=O)C[C@@H](C)[C@@H](O[C@H]2CC[C@H](N(C)C)[C@H](C)O2)/C=C/C=C/C[C@@H](C)OC(=O)C[C@H]1O`, for which the Potency entry was “inactive”.

`CC1OC2O[C@H]3[C@@H](OCC(O)[C@H]3O)OC(=O)C34CCC(C)(C)CC3C3=CCC5C6(C)CC(O)C(OC7OC(CO)C(O)C(O)C7O[C@@H]7OC[C@H](OC(=O)CC(C)(O)CC(=O)OC1C(OC1OCC(O)C(O)C1O)C2O)[C@@H](O)[C@H]7O)C(C)(CO)C6CCC5(C)C3(C)CC4` (stereo partly specified): the Potency result is “inactive”. As for `COCCNCc1ccc(-c2cc3nccc(Oc4ccc(NC(=S)NC(=O)Cc5ccc(F)cc5)cc4F)c3s2)nc1`, the Potency entry is “inactive”. For the compound `Cc1cc(CS(=O)(=O)c2ccccc2)cc(OCc2ccc(CN3CCC[C@@H]3CO)cc2)c1`, the Potency result is “inactive”. As for `Cc1ccn(-c2cc(Cl)ccc2[C@@H](Oc2cc(-c3ccc(C[C@H](N)C(=O)O)cc3)nc(N)n2)C(F)(F)F)n1`, the Potency is 22400 nM (active).
